FUS suppressor: rescues growth of FUS-expressing yeast. AID 1347120. actives 0.24% (n = 390,000). S. cerevisiae FUS-expressing, growth rescue, OD600, 24 h. Potency, µM (top dose mostly 76.6 µM), most hits filed as activators;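 also: plate controls were DMSO vehicle for no effect and reference control for full effect; nearly all actives have a fitted effect of over 55% in size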
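Yeast FUS proteinopathy model; galactose-induced FUS (2%), starting OD 0.005. Cpds in dilution series, 24hr, 30C, 99% humidity. Abs 600 nm growth. Pos ctrl CP55940 (top 92uM final); neg ctrl DMSO.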
ClpP mod: qHTS Assay for Activators of ClpP; ATP-dependent Clp protease proteolytic subunit (Bacillus subtilis (strain 168)), P80244; purified B. subtilis ClpP, FRET peptide cleavage, 20 min; Potency, µM (doses to about 57.5 µM), without a hit: top-dose activity change, negative = active; actives 1.9% (n = 340,000); active = well fitted falling curve with a large enough effect; inconclusive = small, poorly fitted or top-dose-only effect; inactive = no such curve, though single readings can be large or run the other way; also: the source files actives as falling curves though it sought activators and does not explain the sign; nearly all actives have a fitted effect of over 65% in size
Target sequence (P80244 whole entry, looked up): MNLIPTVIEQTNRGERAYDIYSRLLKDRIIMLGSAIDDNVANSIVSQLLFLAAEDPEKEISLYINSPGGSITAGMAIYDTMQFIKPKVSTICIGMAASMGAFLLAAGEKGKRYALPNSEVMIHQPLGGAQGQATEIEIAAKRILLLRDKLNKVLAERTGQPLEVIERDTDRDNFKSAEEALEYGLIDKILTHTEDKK
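ClpP 10 microg/mL final, pH 8 Tris/KCl buffer with BSA, glycerol, Tween-20; compound pinned in; FRET-FV substrate; RT 20 min; Ex320/Em430; ΔFRET vs ADEP 5.8 microM, DMSO, no enzyme.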
Abeta yeast res: A-beta toxicity reversal in yeast; yeast expressing A-beta42, growth rescue, OD600, 48 h; response scale: 0% DMSO, 100% iron-clioquinol control; Potency, µM (series often up to 46.1 µM), hits mostly activators; actives 0.063% (n = 410,000); AID 1347071; also: nearly all actives have a fitted effect of over 55% in size
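Growth rescue measured by 600 nm absorbance after 48 h yeast culture at 30 C with compound. Values normalized between DMSO and an equimolar ferric chloride plus clioquinol control.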
MmCpn inh: blocks the Methanococcus maripaludis chaperonin Mm-Cpn; purified Mm-Cpn ATPase, ADP Transcreener TR-FRET; Potency, µM (series often up to 76.9 µM), for inactives: top-dose activity, negative = inhibition, usual class: inhibitors; actives 0.031% (n = 330,000); AID 504842; also: % is scaled to controls: 0 for no effect and ±100 for the full control effect; nearly all actives have a fitted effect of over 80% in size
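TR-FRET (320 nm excitation; 590 and 665 nm emission) reports ADP made from 10 uM ATP by 25 nM enzyme; compounds were preincubated 10 min, reaction run 30 min, both at 37°C.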
TDP43 rescue: TDP-43 toxicity inhibition in yeast | actives 1.8% (n = 410,000) | TDP-43 expressing yeast growth rescue, BacTiter-Glo, 24 h | Potency, µM (highest dose often 46.1 µM), for the others: at the top dose growth rescue (activation), actives largely listed as activators; also: % of control where 0% means no effect; nearly all actives have a fitted effect of over 50% in size
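Yeast expressing TDP-43 (pregrown in raffinose, seeded at OD600=0.02 in galactose medium) exposed to compounds 24 hr at 30 deg C. Growth read by BacTiter-Glo luminescence; rescue of toxicity appears as increased signal.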
aSyn rescue: rescues yeast growth from alpha-synuclein toxicity; Yeast expressing alpha-synuclein, growth rescue, BacTiter-Glo, 24 h; Potency, µM (doses to about 46.1 µM), for inactives: at the top dose growth rescue (activation), usual class: activators; actives 0.14% (n = 370,000); AID 652106; also: % of control where 0% means no effect; nearly all actives have a fitted effect of over 65% in size
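Readout is rescue of growth in alpha-synuclein-expressing yeast, so inhibitors of toxicity appear as activators. Growth after 24 hr at 30 deg C in galactose medium is quantified by luminescence.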
Numbers without * were called inactive; i = inactive; ? = inconclusive; · = no result given; [ ] = another dose, or the depositor's remark. Compounds with a hit are over-represented: about 3.6% of the library has one in this group of screens. Unless noted, calls follow the shape of the dose curve; as a rule, active = well fitted curve in the direction sought with a large enough effect; inconclusive = small, poorly fitted or top-dose-only effect, or another doubt; inactive = no such curve, though single readings can be large; an effect the other way counts as inactive or inconclusive. Potency is read from the fitted curve at half-maximal effect.

SMILES	FUS suppressor	ClpP mod	Abeta yeast res	MmCpn inh	TDP43 rescue	aSyn rescue
C[C@H]1[C@@H](OC(=O)NCc2ccc(C(F)(F)F)cc2)CC[C@@]23CCCN2C(=O)CCC[C@@H]13	i	·	·	·	·	·
COc1cc(C2c3c(-c4cc(C)ccc4O)n[nH]c3C(=O)N2CCCO)ccc1OCCC(C)C (centres undefined)	i	0%	i	·	3%	·
COC1=CC(=O)c2nc(Cl)ccc2C1=O	i	13%	i	·	13µM*	?
CCOC(=O)C1=C(C)OC(=Cc2ccccc2)C1=O	i	3%	i	·	0%	-1%
O=C1CC(c2ccccc2)Cc2[nH]c(=O)c(C(=O)Nc3ccc(OC(F)(F)F)cc3)cc21 (centres undefined)	i	-1%	i	·	7%	·
CCCCCN1CCCCC(NC(=O)c2ccc(F)c(F)c2)C1=O (centres undefined)	i	·	·	·	·	·
CCOc1ccc(C2=Nn3c(CC)nnc3SC2)cc1	i	1%	i	-1%	18µM*	2%
COc1ccc(S(=O)(=O)NCCc2csc(-c3ccc(F)cc3)n2)cc1	i	-6%	i	·	16µM*	·
CCOC(=O)CSc1nnc(CNc2ccc(Cl)cc2)n1Cc1ccccc1	i	1%	i	0%	14µM*	?
O=C(NCCc1ccccc1)c1ccc(CS(=O)(=O)c2ccc(Cl)cc2)o1	i	0%	i	-4%	3%	-5%
CCCCNC(=O)c1nn(C)c2c1CSc1ccccc1-2	i	0%	i	·	35µM*	·
CCCCc1ccc(NC(=O)CSc2nc3ccccc3nc2N2CCCCC2)cc1	i	-1%	i	·	17%	·
CCn1c(=O)n(CC)c2cc(N3CCCCC3)c(NC(=O)Nc3cc(Cl)ccc3OC)cc21	?	28µM*	i	·	?	·
CCOC(=O)C1=C(C)NC2=C(C(=O)CCC2)C1c1cccs1 (centres undefined)	i	?	i	0%	-4%	-10%
Cc1ccc(C)c(CN2C(=O)c3ccccc3Sc3ccc(C(=O)NCc4cccs4)cc32)c1	i	-2%	i	·	19%	·
N#CCC[C@H]1CC[C@]2(CCCN(C(=O)c3ccno3)C2)O1	i	·	·	·	·	·
COc1cc(NC(=O)CCN2CCN(CCO)CC2)cc(OC)c1	i	0%	i	-1%	12%	8%
CCn1cnc2c1c(=O)n(Cc1cccc(Br)c1)c(=O)n2Cc1ccccc1	i	2%	i	-4%	22µM*	0%
O=C(c1ccco1)N1CCN(C(=O)c2ccc(-c3ccccc3Cl)o2)CC1	i	-2%	i	-6%	14µM*	-3%[1.84 µM]
COc1ccc(OCCCn2c(=O)oc3ccc(C)cc32)cc1	i	2%	i	·	?	·
COC(=O)Oc1ccc(/C=C/C(=O)OC(C)C)cc1OC(=O)OC	i	1%	i	0%	14µM*	-12%
CN(C)c1ccc(/C=C/c2ccnc3c(Cl)ccc(Cl)c23)cc1	·	-3%	·	·	·	-6%
CCn1c(/C=C2\C(=O)N(C)c3ccccc32)nc2ccccc2c1=O	i	1%	i	-11%	?	1%
CCOc1ccccc1NC(=O)N1CCN(C)c2ncccc21	i	-24%	i	·	11%	·
COc1cccc(CNS(=O)(=O)c2cn(C)cn2)c1	·	14µM*	i	-1%	-7%	0%
SMILES	FUS suppressor	ClpP mod	Abeta yeast res	MmCpn inh	TDP43 rescue	aSyn rescue
COc1ccc(OC)c(NC(=O)c2cc3c(s2)-c2ccccc2SC3)c1	i	-17%	i	·	24%	·
Cc1ccc(S(=O)(=O)CC(=O)c2ccc(C(C)(C)C)cc2)cc1	i	28µM*	i	-5%	-21%	13%
O=C(CSCc1ccccc1Cl)N1CCN(c2ccc(Cl)cc2)CC1	?	0%	i	·	16µM*	·
Cc1nc(CNC(=O)CC2C(=O)NCCN2Cc2ccc(F)cc2)cs1 (centres undefined)	·	0%	i	4%	7%	1%
COc1ccc2oc(C(=O)OCC(=O)N3CC(C)CC(C)C3)c(C)c2c1 (centres undefined)	i	14µM*	i	2%	?	1%
Cc1cccc(CNC(=O)c2ccc3c(c2)c(C)c(C)n3Cc2ccccc2)c1	i	-28%	i	·	-17%	·
S=C(c1ccc(Br)cc1)N1CCCC1	i	25µM*	i	1%	?	2%
CC1CCCCN1C(=O)c1cnn2c1NC(=C1CC1)C=C2C(F)F (centres undefined)	·	-13%	·	·	·	?
Cc1cc(OC(=O)c2ccc(C(C)(C)C)cc2)c([N+](=O)[O-])c(=O)[nH]1	i	2%	i	2%	16µM*	9%
Cc1ccc(-c2nc(CSCC(=O)NCCCN3CCOCC3)c(C)o2)cc1	i	-4%	i	0%	0%	·
NC(Cc1ccc(C(F)(F)F)cc1)c1csc(NC(=O)NCCc2ccccc2)n1 (centres undefined)	22µM*	-2%	i	·	0%	-37%
N#Cc1nc(Cc2ccccc2)oc1NCc1cccnc1	i	28µM*	i	2%	-3%	-1%
O=c1[nH]c(Sc2ccc([N+](=O)[O-])cc2[N+](=O)[O-])nc2ccccc12	i	-3%	i	·	13µM*	-16%
CCc1ccccc1N=Nc1c(N)[nH]n(-c2ccccc2)c1=O	i	·	·	·	·	·
COc1ccc(-c2ccc(C(=O)NC3CCCCC3)c3occc23)c(C)c1	i	5%	i	·	13µM*	0%
Cc1cc(NC(=O)c2cc(-c3ccccc3C)nc3ccccc23)no1	·	-2%	i	-5%	0%	1%
Nc1c2c(=O)oc(-c3ccccc3)cc2nn1-c1ccccc1	i	14µM*	i	-1%	14µM*	25%
CSc1nc(Cl)cc(Nc2ccccc2N)n1	i	·	i	-2%	10µM*	9%
Cc1ccc(CNC(=O)COC(=O)c2nc(-c3ccccc3)oc2C)cc1	i	-2%	i	1%	35µM*	1%
Cc1ccc(CNC(=O)CSc2ncc3c(n2)-c2ccc(Cl)cc2N(Cc2ccccc2)S3(=O)=O)cc1	i	-10%	i	·	0%	·
